For some of these results: Entries with a potency or affinity are not part of this list. The source made the active and inactive calls.
Experiments:
[1] = Ebola virus entry assay, green fluorescence channel
[2] = Ebola virus entry assay, ratio channel readout
[3] = Ebola virus entry assay, blue channel fluorescence
[4] = Ebola virus entry assay, ratio channel
[5] = Ebola virus entry assay, green channel fluorescence
[6] = Ebola virus entry assay, blue channel fluorescence; remark: listed apart in the source
[7] = Ebola virus entry assay, reporter ratio channel
[8] = Ebola virus entry assay, blue channel (ratio component)
[9] = Ebola virus entry reporter assay, green channel fluorescence
[10] = Ebola virus entry cell assay, ratio channel
[11] = AC50: Channel type: primary unless noted, outcome: Channel type: primary unless noted

Measured: AC50

COc1ccccc1OCC(O)CN1CCN(CC(=O)Nc2c(C)cccc2C)CC1 (stereo not given)
inactive: [1] | [2] | [3] | [4] | [5] | [6] | [7]; [11] | [8] | [9] | [10]

COC(c1ccccc1)(c1ccccc1)[C@H](Oc1nc(C)cc(C)n1)C(=O)O
inactive: [1] | [2] | [3] | [4] | [5] | [6] | [7]; [11] | [8] | [10]

CC[N+](C)(C)c1cccc(O)c1
inactive: [1] | [2] | [3] | [4] | [5] | [6] | [7]; [11] | [8] | [9] | [10]

CC(C)(O)c1ccccc1CC[C@@H](SCC1(CC(=O)O)CC1)c1cccc(/C=C/c2ccc3ccc(Cl)cc3n2)c1
inactive: [1] | [2] | [3] | [4] | [5] | [6] | [7]; [11] | [8] | [10]

CN(C)CCc1c[nH]c2ccc(CS(=O)(=O)N3CCCC3)cc12
inactive: [1] | [2] | [3] | [4] | [5] | [6] | [7]; [11] | [8] | [10]

CCCCCOC(=O)Nc1nc(=O)n([C@@H]2O[C@H](C)[C@@H](O)[C@H]2O)cc1F
inactive: [1] | [2] | [3] | [4] | [5] | [6] | [7]; [11] | [8] | [10]

CCN(C)C(=O)Oc1cccc([C@H](C)N(C)C)c1
inactive: [1] | [2] | [3] | [4] | [5] | [6] | [7]; [11] | [8] | [9] | [10]

CC1(C)O[C@@H]2[C@@H](CO[C@@]3(COS(N)(=O)=O)OC(C)(C)O[C@@H]23)O1
inactive: [1] | [2] | [3] | [4] | [5] | [6] | [7]; [11] | [8] | [10]

CC(=O)CCCCn1c(=O)c2c(ncn2C)n(C)c1=O
inactive: [1] | [2] | [3] | [4] | [5] | [6] | [7]; [11] | [8] | [10]

CNS(=O)(=O)CCc1ccc2[nH]cc(C3CCN(C)CC3)c2c1
inactive: [1] | [2] | [3] | [4] | [5] | [6] | [7]; [11] | [8] | [10]

Nc1nc(=S)c2[nH]cnc2[nH]1
inactive: [1] | [2] | [3] | [4] | [5] | [6] | [7]; [11] | [8] | [10]

CC(C)NCC(O)c1ccc(O)c(O)c1 (stereo not given)
inactive: [1] | [2] | [3] | [4] | [5] | [6] | [7]; [11] | [8] | [10]

Cc1[nH]c(=O)c(C#N)cc1-c1ccncc1
inactive: [1] | [2] | [3] | [4] | [5] | [6] | [7]; [11] | [8] | [9] | [10]

N[C@@H](Cc1cc(I)c(Oc2cc(I)c(O)c(I)c2)c(I)c1)C(=O)O
inactive: [1] | [2] | [3] | [4] | [5] | [6] | [7]; [11] | [8] | [10]

Nc1ncn([C@@H]2O[C@H](CO)[C@@H](O)[C@H]2O)c(=O)n1
inactive: [1] | [2] | [3] | [4] | [5] | [6] | [7]; [11] | [8] | [10]

COc1cc2c(cc1OC)[C@@H]1CC(=O)[C@@H](CC(C)C)CN1CC2
inactive: [1] | [2] | [3] | [4] | [5] | [6] | [7]; [11] | [8] | [10]

CCCC(C)(COC(N)=O)COC(=O)NC(C)C (stereo not given)
inactive: [1] | [2] | [3] | [4] | [5] | [6] | [7]; [11] | [8] | [10]

Cn1c(CCCC(=O)O)nc2cc(N(CCCl)CCCl)ccc21
inactive: [1] | [2] | [3] | [4] | [5] | [6] | [7]; [11] | [8] | [10]

CCCN[C@H]1CCc2nc(N)sc2C1
inactive: [1] | [2] | [3] | [4] | [5] | [6] | [7]; [11] | [8] | [10]

Cc1cn([C@H]2C=C[C@@H](CO)O2)c(=O)[nH]c1=O
inactive: [1] | [2] | [3] | [4] | [5] | [6] | [7]; [11] | [8] | [10]

CC(=O)N(O)CCCCCNC(=O)CCC(=O)N(O)CCCCCNC(=O)CCC(=O)N(O)CCCCCN
inactive: [1] | [2] | [3] | [4] | [5] | [6] | [7]; [11] | [8] | [10]

CC(C)C(=O)Nc1ccc([N+](=O)[O-])c(C(F)(F)F)c1
inactive: [1] | [2] | [3] | [4] | [5] | [6] | [7]; [11] | [8] | [10]

CCCN(CCC)S(=O)(=O)c1ccc(C(=O)O)cc1
inactive: [1] | [2] | [3] | [4] | [5] | [6] | [7]; [11] | [8] | [10]

NS(=O)(=O)Cc1noc2ccccc12
inactive: [1] | [2] | [3] | [4] | [5] | [6] | [7]; [11] | [8] | [10]

CN(CCOc1ccc(NS(C)(=O)=O)cc1)CCc1ccc(NS(C)(=O)=O)cc1
inactive: [1] | [2] | [3] | [4] | [5] | [6] | [7]; [11] | [8] | [10]

O=C(c1ccccc1)c1ccc2n1CCC2C(=O)O (stereo not given)
inactive: [1] | [2] | [3] | [4] | [5] | [6] | [7]; [11] | [8] | [9] | [10]

Oc1cn2c(n1)Nc1ccc(Cl)c(Cl)c1C2
inactive: [1] | [2] | [3] | [4] | [5] | [6] | [7]; [11] | [8] | [9] | [10]

Cc1ccc(C(=O)c2cc(O)c(O)c([N+](=O)[O-])c2)cc1
inactive: [1] | [2] | [3] | [4] | [5] | [6] | [7]; [11] | [8] | [10]

CN(C)c1nc(N(C)C)nc(N(C)C)n1
inactive: [1] | [2] | [3] | [4] | [5] | [6] | [7]; [11] | [8] | [10]

CC(=O)O[C@]1(C(C)=O)CC[C@H]2[C@@H]3C=C(C)C4=CC(=O)CC[C@]4(C)[C@H]3CC[C@@]21C
inactive: [1] | [2] | [3] | [4] | [5] | [6] | [7]; [11] | [8] | [10]

COc1nc(N)nc2c1ncn2[C@@H]1O[C@H](CO)[C@@H](O)[C@@H]1O
inactive: [1] | [2] | [3] | [4] | [5] | [6] | [7]; [11] | [8] | [10]

CO[C@@]12[C@H](COC(N)=O)C3=C(C(=O)C(C)=C(N)C3=O)N1C[C@@H]1N[C@@H]12
inactive: [1] | [2] | [3] | [4] | [5] | [6] | [7]; [11] | [8] | [9] | [10]

CCOc1ccc2ccccc2c1C(=O)N[C@@H]1C(=O)N2[C@@H]1SC(C)(C)[C@@H]2C(=O)O
inactive: [1] | [2] | [3] | [4] | [5] | [6] | [7]; [11] | [8] | [10]

Cc1cc(C)cc(OCC2CNC(=O)O2)c1 (stereo not given)
inactive: [1] | [2] | [3] | [4] | [5] | [6] | [7]; [11] | [8] | [10]

CN(C)CCOC(c1ccc(Cl)cc1)c1ccccn1 (stereo not given)
inactive: [1] | [2] | [4] | [6] | [9] | [10]
active: [3] 22.4 µM | [7]; [11] 39.8 µM

CC(=O)O[C@@]12CO[C@@H]1C[C@H](O)[C@@]1(C)C(=O)[C@H](O)C3=C(C)[C@@H](OC(=O)[C@H](O)[C@@H](NC(=O)OC(C)(C)C)c4ccccc4)C[C@@](O)([C@@H](OC(=O)c4ccccc4)[C@H]21)C3(C)C
inactive: [1] | [2] | [3] | [6] | [8] | [9] | [10]
active: [4] 20 µM | [7]; [11] 20 µM

Cc1ccc(-n2[nH]c(C)c(N=Nc3cccc(-c4cccc(C(=O)O)c4)c3O)c2=O)cc1C
inactive: [1] | [2] | [3] | [4] | [6] | [7]; [11] | [8] | [9] | [10]

CC(C)OC(=O)C(C)(C)Oc1ccc(C(=O)c2ccc(Cl)cc2)cc1
inactive: [1] | [2] | [3] | [4] | [7]; [11] | [8] | [9] | [10]

CCC(COC(=O)c1cc(OC)c(OC)c(OC)c1)(c1ccccc1)N(C)C (stereo not given)
active: [4] 17.8 µM | [7]; [11] 17.8 µM
inactive: [1] | [2] | [3] | [8] | [9] | [10]

NC[C@H](O)c1ccc(O)c(O)c1
active: [3] 12.6 µM | [4] 7.94 µM | [7]; [11] 7.94 µM
inactive: [1] | [2] | [6] | [10]

CC(C)(C)NC(=O)[C@H]1CC[C@H]2[C@@H]3CC[C@H]4NC(=O)C=C[C@]4(C)[C@H]3CC[C@]12C
inactive: [1] | [2] | [3] | [4] | [6] | [7]; [11] | [8] | [10]

O=C(CCCN1CCC(O)(c2ccc(Cl)cc2)CC1)c1ccc(F)cc1
active: [3] 10 µM | [4] 10 µM | [7]; [11] 10 µM
inactive: [1] | [2]

C[C@H]1c2cccc(O)c2C(O)=C2C(=O)[C@]3(O)C(O)=C(C(N)=O)C(=O)[C@@H](N(C)C)[C@@H]3[C@@H](O)[C@@H]21
inactive: [1] | [2] | [6] | [10]
active: [3] 25.1 µM | [4] 20 µM | [7]; [11] 20 µM

CN(Cc1cnc2nc(N)nc(N)c2n1)c1ccc(C(=O)N[C@@H](CCC(=O)O)C(=O)O)cc1
inactive: [1] | [2] | [3] | [4] | [6] | [7]; [11] | [10]

Cc1cc2c(s1)Nc1ccccc1N=C2N1CCN(C)CC1
active: [7]; [11] 39.8 µM
inactive: [1] | [2] | [3] | [4] | [6] | [8] | [10]

COC(=O)CCc1ccc(OCC(O)CNC(C)C)cc1 (stereo not given)
inactive: [1] | [2] | [4] | [6] | [8] | [10]
active: [3] 22.4 µM | [7]; [11] 31.6 µM

COC1=CC(=O)C[C@@H](C)[C@]12Oc1c(Cl)c(OC)cc(OC)c1C2=O
inactive: [1] | [2] | [3] | [4] | [6] | [7]; Channel type: confirmation | [7]; Channel type: primary | [9] | [10]

O=C1CCc2cc(OCCCCc3nnnn3C3CCCCC3)ccc2N1
inactive: [1] | [2] | [3] | [4] | [6] | [7]; [11] | [8] | [10]

OCCOCCN1CCN(C(c2ccccc2)c2ccc(Cl)cc2)CC1 (stereo not given)
inactive: [1] | [2] | [6] | [9] | [10]
active: [3] 25.1 µM | [4] 31.6 µM | [7]; [11] 31.6 µM

Source: PubChem BioAssay (NCATS)
